# Data as given in the supplement of paper PMC6555819.
# What was measured:
# Test in all cases: PBM binding z-score (relative to random genomic background probes); higher = stronger binding; sequences stand for … in GC…GCGATTGACAGCGTAGAATGAAGG
# [1] = test system: FXR:RXRa (NR concentration 270 nM, RXRa partner concentration 90 nM)
# Summary of the method: (§1)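 Binding z-scores were set against random background probes. The data came from custom Agilent 4×180K protein-binding microarrays carrying double-stranded probes with 34-nt variable regions, incubated 1 h with ligand-free nuclear receptor dimers. Partner-specific antibodies detected binding, and scanned fluorescence was regression-normalized.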
# [2] = test system: LXRa:RXRa (NR concentration 270 nM, RXRa partner concentration 90 nM)
# Summary of the method: as §1
# [3] = test system: LXRa homodimer (NR concentration 270 nM)
# Summary of the method: as §1
# [4] = test system: LXRb:RXRa (NR concentration 270 nM, RXRa partner concentration 90 nM)
# Summary of the method: as §1
# [5] = test system: LXRb homodimer (NR concentration 270 nM)
# Summary of the method: as §1
# [6] = test system: PPARa:RXRa (NR concentration 270 nM, RXRa partner concentration 90 nM)
# Summary of the method: as §1
# [7] = test system: PPARg:RXRa (NR concentration 180 nM, RXRa partner concentration 90 nM)
# Summary of the method: as §1
# [8] = test system: PPARg:RXRa 270nM:90nM, anti-RXR (NR concentration 270 nM, RXRa partner concentration 90 nM)
# Summary of the method: as §1
# [9] = test system: PPARg:RXRa 30nM:10nM, anti-RXR (NR concentration 30 nM, RXRa partner concentration 10 nM)
# Summary of the method: as §1
# [10] = test system: PPARg:RXRa 90nM:30nM, anti-RXR (NR concentration 90 nM, RXRa partner concentration 30 nM)
# Summary of the method: as §1
# [11] = test system: PPARg:RXRa DBDmut IVT, anti-RXR (DBD mutation: RXRa K156A/R161A, NR concentration 270 nM, RXRa partner concentration 90 nM)
# Summary of the method: as §1
# [12] = test system: PPARg:RXRa IVT, anti-PPARg (NR concentration 270 nM, RXRa partner concentration 90 nM)
# Summary of the method: as §1
# [13] = test system: PPARg DBDmut:RXRa IVT, anti-PPARg (DBD mutation: PPARg1 K132A/R137A, NR concentration 270 nM, RXRa partner concentration 90 nM)
# Summary of the method: as §1
# [14] = test system: PPARg DBDmut IVT, anti-PPARg (DBD mutation: PPARg1 K132A/R137A, NR concentration 270 nM)
# Summary of the method: as §1
# [15] = test system: PPARg homodimer (NR concentration 180 nM)
# Summary of the method: as §1
# [16] = test system: PXR:RXRa (NR concentration 270 nM, RXRa partner concentration 90 nM)
# Summary of the method: as §1
# [17] = test system: PXR homodimer (NR concentration 270 nM)
# Summary of the method: as §1
# [18] = test system: RARa:RXR (NR concentration 270 nM, RXRa partner concentration 90 nM)
# Summary of the method: as §1
# [19] = test system: RARa homodimer (NR concentration 270 nM)
# Summary of the method: as §1
# [20] = test system: RARb:RXRa (NR concentration 270 nM, RXRa partner concentration 90 nM)
# Summary of the method: as §1
Sequence,PBM binding z-score [1],PBM binding z-score [2],PBM binding z-score [3],PBM binding z-score [4],PBM binding z-score [5],PBM binding z-score [6],PBM binding z-score [7],PBM binding z-score [8],PBM binding z-score [9],PBM binding z-score [10],PBM binding z-score [11],PBM binding z-score [12],PBM binding z-score [13],PBM binding z-score [14],PBM binding z-score [15],PBM binding z-score [16],PBM binding z-score [17],PBM binding z-score [18],PBM binding z-score [19],PBM binding z-score [20]
CATACTAGGTCAAGAGGTCAAAGTCCGCTTCCCG,7.24,6.42,7.38,5.6,2.49,6.35,8.96,7.68,5.59,7.65,7.37,7.69,4.46,2.98,5.59,6.4,2.53,7.53,3.07,5.67
TCGAGTAGGTTAGGGGCATCCAGAATGGCGTCGA,0.419,0.286,-0.391,0.913,-0.812,1.38,0.651,2.05,1.32,1.8,1.78,1.45,-0.511,-0.719,0.537,0.349,-0.0589,0.496,-0.597,1.18
CCTACTGGGCCAAGATCATTGATCAGTCAAAGCA,-0.667,-0.791,-0.405,-0.59,-1.07,0.131,0.378,0.483,-0.171,0.221,3.49,2.81,-0.235,-0.518,-0.385,-0.498,-0.795,-0.319,-0.424,-0.341
CCTCGGAGGACAAGAGGAGGTCAGAGCTGCCAGA,0.831,1.16,0.18,0.759,-0.815,1.62,0.27,-0.135,-0.865,-0.28,-0.0535,0.408,-0.899,-1.36,0.986,1.71,-0.0509,1.94,0.29,2.54
ATATGTAGGTTAAGGGTCCTTCAGGTTGGTTCGC,0.735,1.21,0.278,1.18,0.267,4.59,8.87,8.11,8.31,9.26,7.65,7.29,1.78,0.916,2.1,1.1,0.435,1.23,0.703,1.24
AGAACGAGGTTATACGTAGATCAGGGAAGAAAGT,1.59,1.47,0.0402,1.32,-0.361,2.78,1.58,1.39,0.732,1,2.22,1.34,0.863,0.661,0.41,0.761,0.521,1.27,0.483,1.27
CGAACTAGGTCATTGACAGGACCGTGAATAGTAA,4.32,2.36,0.141,1.66,-0.048,4.62,7.17,6.36,3.72,5.79,8.09,8.42,3.24,1.41,2.02,0.914,-0.0715,1.5,0.647,3.51
ACAGACAGGTGAGTGAATGTAACTCAGCTGGACG,-0.0424,-0.166,-0.418,-0.486,-0.454,0.0946,0.779,-0.286,-0.216,-0.145,0.386,0.325,-0.206,-0.309,-0.0515,-0.136,0.0208,0.0204,-0.0735,0.384
ATCGAAAGGTCGTGAGGTGATTATACAGAAAGGC,5.04,4.01,0.374,3.36,0.471,4.92,4.09,4.21,1.66,2.92,0.336,1.93,1.12,1.16,1.42,3.14,0.165,3.89,0.608,4.08
CCAACTGGGCCATTCAGAGGTCATTGATCATATG,3,4.24,6.53,3.67,0.435,3.9,2.89,3.16,0.622,2.16,5.18,4.66,0.485,-0.774,4.42,5.05,2.64,4.72,0.73,3.02
GGAACGAGGGCATTCGAATTGATAGCATGGCGAT,0.807,0.373,-0.335,0.239,-0.211,1.31,1.15,1.14,0.413,0.651,3.02,2.16,-0.249,-0.176,-0.045,0.719,0.241,0.841,-0.483,1.9
TTACCAACGTGAGCTGAGGTCGTTGATCCAACTC,0.516,0.0402,-0.0796,0.169,-0.442,0.553,-0.116,-0.131,0.0496,-0.0803,-0.844,-0.235,-0.101,-0.365,-0.384,1.52,0.291,0.951,-0.767,0.217
CCTAGTTAGTCAAGGTCACACACGCTATAGGTAC,4.07,4.91,3.93,3.98,1.49,3.99,2.29,2.75,1.02,1.79,1.6,2.69,1.12,1.42,3.64,4.25,2.22,4.4,2.9,4.01
TAGCCTAGGTCAGATCGGGCCAGTATTCGCTATA,2.53,1.19,-0.155,0.7,-0.147,1.71,0.0951,0.687,-0.284,-0.025,0.568,1.66,-0.683,-1.02,0.109,1.28,-0.946,0.894,-0.762,3.14
CGTCACAGTTCAAGGTAACGTAACAGAAAGCAGC,2.2,1.91,0.443,1.52,0.237,2.46,1.29,1.19,0.243,0.61,0.275,1.23,0.33,0.734,0.946,1.93,0.75,1.78,0.462,2.73
TCATATAGGTTAACAGGTGAAAGTCCGTAAGTTA,1.57,1.72,0.586,1.72,0.145,3.68,5.44,5.12,4.64,4.91,5.79,5.64,2.16,1.92,1.58,1.46,0.372,1.93,1.1,2.08
ATCGAAAGGTCGTCAGGTGAGTATACAGAAAGGC,5.1,3.98,0.518,3.25,0.804,4.7,3.63,3.86,1.5,2.93,0.0444,2.18,2.81,1.05,2.13,3.04,0.936,3.91,0.966,3.84
TATATTAGTTGATTAGGGCAACCGAAACAGCGGA,0.381,0.319,0.79,0.365,1.33,0.535,0.578,0.666,1.02,0.819,0.409,2.01,2.25,1.83,1.16,0.636,0.89,0.181,2.13,1.16
